Test results reported in PubChem BioAssay (Tox21).
Several values for one entry are separate records, joined by “and”; a condition that tells them apart may be missing. Identical values can stand only once. Records with an inconclusive call do not appear. A structure can be active in one record and inactive in another. Activity calls are given as the source filed them. Unless noted, the call rests on the fitted dose curve; in most records, active means well fitted curve in the direction sought with a large enough effect in the repeat runs; inconclusive means weak or mixed curves; inactive means no such curve, though single readings can be large; an effect the other way counts as inactive or inconclusive.

Key:
[1] = qHTS assay to identify small molecule agonists of H2AX - cell viability counter screen (AID 1224847; calls by dose curve; further: nearly all actives have a fitted effect of over 30% in size; further: potency means the concentration at half of the fitted maximal effect;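 on activity change, negative = cytotoxicity: wild-type CHO-K1 cells; top concentration of the series differs between compounds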)
Procedure, shortened: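 CHO-K1 wt, 1000 cells/well, o/n 37C; cpds 15 conc, 3 h 37C, 0.76% DMSO; CellTiter-Glo, 30 min RT, luminescence.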

[2] = qHTS RealTime-Glo MT Cell Viability Assay in HepG2 cells - 24 hour (AID 1224867); further: nearly all actives have a fitted effect of over 50% in size
Procedure, shortened: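 Viability was tracked continuously by NanoLuc luminescence from prosubstrate reduced by living HepG2 cells, at successive time points over 40 h of compound exposure. Cells with reagent were preincubated 5 h at 37 °C before compound addition.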

[3] = qHTS RealTime-Glo MT Cell Viability Assay in HEK293 cells - 32 hour (AID 1224868); further: nearly all actives have a fitted effect of over 50% in size; further: potency means the concentration at half of the fitted maximal effect
Procedure, shortened: (§1)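 Viability tracked continuously by luminescence as live cells reduce a prosubstrate for NanoLuc; HEK293 cells preincubated 5 h, compound-treated at 37 C, and read at 0, 8, 16, 24, 32 and 40 h.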

[4] = A CellTox Green Cytotoxicity Assay to monitor cytotoxicity in HEK293 cells - 0 hour (AID 1224869); further: nearly all actives have a fitted effect of over 50% in size
Procedure, shortened: (§2)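 Cells (HEK293, 600/well) and dye reagent are dispensed together. After 5 h at 37 C, 23 nL compound is pinned in. Plates stay at 37 C for 40 h with fluorescence read at 0h, 8h, 16h, 24h, 32h and 40h.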

[5] = qHTS RealTime-Glo MT Cell Viability Assay in HepG2 cells - 40 hour (AID 1224870); further: nearly all actives have a fitted effect of over 50% in size
Procedure, shortened: (§3)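 Real-time viability: cells seeded at 600 per well together with NanoLuc and cell-permeant prosubstrate, compounds added after 5 h incubation. Luminescence tracked at 0, 8, 16, 24, 32 and 40 h of exposure.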

[6] = A CellTox Green Cytotoxicity Assay to monitor cytotoxicity in HEK293 cells - 40 hour (AID 1224871); further: nearly all actives have a fitted effect of over 45% in size; further: potency means the concentration at half of the fitted maximal effect
Procedure, shortened: as §2

[7] = qHTS RealTime-Glo MT Cell Viability Assay in HEK293 cells - 16 hour (AID 1224872)
Procedure, shortened: as §1

[8] = qHTS RealTime-Glo MT Cell Viability Assay in HepG2 cells - 8 hour (AID 1224873); further: nearly all actives have a fitted effect of over 55% in size
Procedure, shortened: as §3

[9] = qHTS assay to identify small molecule agonists of the estrogen related receptor (ERR) signaling pathway from Tox21 library (AID 1224849; calls by dose curve; further: nearly all actives have a fitted effect of over 15% in size); conditions: ERR reporter cell line, ONE-Glo luciferase, 18 h
Procedure, shortened: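 Cells carrying the ERR reporter were plated and allowed to settle for 6 h, exposed to library compounds for 18 h at 37 C, then lysed with ONE-Glo and luminescence measured.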

[10] = qHTS assay to identify small molecule antagonists of the estrogen related receptor (ERR) signaling pathway from Tox21 library (AID 1224848); further: nearly all actives have a fitted effect of over 50% in size
Procedure, shortened: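 ERR cell line, 2,000 cells/well. 6 h settle, then compound (DMSO) added; 18 h at 37 C; ONE-Glo luminescence after 30 min RT.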
On the % scale 0 is the no-effect control and ±100 the full control effect.

C=C(C)CCl
inactive: Potency [1] | outcome [2] | Potency [3] | Potency [4] | outcome [5] | Potency [6] | activity change, negative = cytotoxicity [7] 7.57% [at 6.97 µM] | outcome [8]

O=C(NC(=O)c1c(F)cccc1F)Nc1cc(Cl)c(OC(F)(F)C(F)C(F)(F)F)cc1Cl (stereo unspecified)
inactive: Potency [1] | activity change, positive = activation ([9]; at 42.5 µM (top of the series)) -26% | activity change, positive = activation ([9]; at 92.4 µM (top of the series)) -26.5% | outcome [2] | Potency [4] | outcome [5] | Potency [6] | outcome [7] | outcome [8]
12.3 µM (active) and inactive: Potency [3]

Nc1ccc(Br)cc1
inactive: Potency [1] | outcome [2] | Potency [3] | Potency [4] | outcome [5] | Potency [6] | outcome [7] | outcome [8]

C1CC2OC2CC1C1CO1 (stereo unspecified)
inactive: Potency [1] | outcome [2] | Potency [3] | Potency [4] | outcome [5] | Potency [6] | outcome [7] | outcome [8]

CCN(CC)CCO
inactive: Potency [1] | outcome [2] | Potency [3] | Potency [4] | outcome [5] | Potency [6] | outcome [7] | outcome [8]

CCC[N+](=O)[O-]
inactive: Potency [1] | outcome [2] | Potency [3] | Potency [4] | outcome [5] | outcome [7] | outcome [8]
38.2 µM (active) and inactive: Potency [6]

O=S(=O)(c1ccc(O)cc1)c1ccc(O)cc1
inactive: Potency [1] | outcome [2] | Potency [3] | Potency [4] | outcome [5] | Potency [6] | outcome [7] | outcome [8]

O=C(O)c1ccccn1
inactive: Potency [1] | outcome [2] | Potency [3] | Potency [4] | outcome [5] | Potency [6] | outcome [7] | outcome [8]

C#CCN(C)[C@H](C)Cc1ccccc1
inactive: Potency [1] | outcome [2] | Potency [3] | Potency [4] | outcome [5] | Potency [6] | outcome [7] | outcome [8]

CC(C)=C[C@@H]1[C@@H](C(=O)OCc2coc(Cc3ccccc3)c2)C1(C)C
inactive: Potency [1] | outcome [2] | Potency [3] | Potency [4] | outcome [5] | Potency [6] | outcome [7] | outcome [8]

CC(C)(Cl)Cl
inactive: Potency [1] | outcome [2] | Potency [3] | Potency [4] | outcome [5] | Potency [6] | outcome [7] | outcome [8]

O=S(=O)(c1ccc(Cl)cc1)c1cc(Cl)c(Cl)cc1Cl
active: Potency [1] 89.6 µM
inactive: outcome [2] | Potency [3] | Potency [4] | outcome [5] | Potency [6] | outcome [7] | outcome [8]

CC(Br)C(=O)O (stereo unspecified)
inactive: Potency [1] | outcome [2] | Potency [3] | Potency [4] | outcome [5] | Potency [6] | outcome [7] | outcome [8]

CN(C)N=O
inactive: Potency [1] | outcome [2] | Potency [3] | Potency [4] | outcome [5] | Potency [6] | outcome [7] | outcome [8]

CCOP(=S)(OCC)Oc1cnc2ccccc2n1
inactive: Potency [1] | outcome [2] | Potency [3] | Potency [4] | outcome [5] | Potency [6] | outcome [7] | outcome [8]

CC(C)NC(=O)N1CC(=O)N(c2cc(Cl)cc(Cl)c2)C1=O
inactive: Potency [1] | Potency [10] | activity change, positive = activation ([9]; at 92.4 µM (top of the series)) -27.3% and -5.72% | outcome [2] | Potency [4] | outcome [5] | Potency [6] | outcome [7] | outcome [8]

CCC12COCN1COC2
inactive: Potency [1] | outcome [2] | Potency [3] | Potency [4] | outcome [5] | Potency [6] | outcome [7] | outcome [8]

COC(=O)NC(=S)Nc1ccccc1NC(=S)NC(=O)OC
inactive: Potency [1] | outcome [2] | Potency [3] | Potency [4] | outcome [5] | Potency [6] | outcome [7] | outcome [8]

Cc1[nH]c(=O)n(C(C)(C)C)c(=O)c1Cl
inactive: Potency [1] | outcome [2] | Potency [3] | Potency [4] | outcome [5] | Potency [6] | outcome [7] | outcome [8]

Nc1ccc(Cc2ccc(N)cc2)cc1
inactive: Potency [1] | outcome [2] | Potency [3] | Potency [4] | outcome [5] | Potency [6] | outcome [7] | outcome [8]

CC(NC(C)(C)C)C(=O)c1cccc(Cl)c1 (stereo unspecified)
inactive: Potency [1] | outcome [2] | Potency [3] | Potency [4] | outcome [5] | Potency [6] | outcome [7] | outcome [8]

Clc1ccc(Cl)cc1
inactive: Potency [1] | outcome [2] | Potency [3] | Potency [4] | outcome [5] | Potency [6] | outcome [7] | outcome [8]

Cc1ccc([N+](=O)[O-])cc1C
inactive: Potency [1] | outcome [2] | Potency [3] | Potency [4] | outcome [5] | Potency [6] | outcome [7] | outcome [8]

NCCc1ccc(O)cc1
inactive: Potency [1] | outcome [2] | Potency [3] | Potency [4] | outcome [5] | Potency [6] | outcome [7] | outcome [8]

Cc1cc(-c2cc(C)c(N)c(C)c2)cc(C)c1N
inactive: Potency [1] | outcome [2] | Potency [3] | Potency [4] | outcome [5] | Potency [6] | outcome [7] | outcome [8]

CCN(CC)c1ccccc1
inactive: Potency [1] | outcome [2] | Potency [3] | Potency [4] | outcome [5] | Potency [6] | outcome [7] | outcome [8]

Cc1ccc(N)cc1Cl
inactive: Potency [1] | outcome [2] | Potency [3] | Potency [4] | outcome [5] | Potency [6] | outcome [7] | outcome [8]

c1ccc2c(c1)oc1ccccc12
inactive: Potency [1] | outcome [2] | Potency [3] | Potency [4] | outcome [5] | outcome [7] | outcome [8]
